An excerpt weighted towards active compounds, which were near 2.9% of everything screened.
IP6K1 inhibitor = IP6K1 kinase inhibition; IP6K1 kinase, ADP-Glo luminescence, 2 h; stronger effect = lower value; activity change, % (series mostly up to about 58 µM); 140,000 compounds, 0.81% hits; AID 1645851; in the data active = activity change below about -25%; note: % is set by controls: 0 for no effect and ±100 for the full control effect
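ADP-Glo luminescence measures ADP made by human IP6K1 during a 2 h RT reaction with ATP/IP6 (mix at 1.3 mM/130 uM); top library doses 57.5 and 19.1 uM final.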
HEK293 viab = cell viability loss counter-screen; HEK-293-SNCA-luc viability, GF-AFC fluorescence, 24 h; Potency, µM (highest dose often 57.1 µM), for the others: at the top dose activity change, negative = cytotoxicity, usual class: cytotoxic; 150,000 compounds, 0.12% hits; AID 1671193;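 note: potency is the fitted concentration of half-maximal effect; 0% = DMSO-treated cells and -100% = medium-only wells without cells; nearly all actives have a fitted effect of over 30% in size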
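Cytotoxicity counterscreen: after 24 h compound treatment of genome-edited SNCA-luciferase HEK-293 cells, live-cell protease substrate GF-AFC read by fluorescence after 30 min; activity scaled between DMSO (0%) and medium-only (-100%), curves Hill-fitted.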
KDM5B inh = KDM5B demethylase inhibition. 220,000 compounds, 2.6% hits. Potency, µM (titrated, usually from 57.7 µM), actives largely listed as inhibitors. KDM5B demethylase, FDH-coupled NADH fluorescence (FDH is formaldehyde dehydrogenase). Q9UGL1; note: potency is the fitted concentration of half-maximal effect; 0% is about no effect; nearly all actives have a fitted effect of over 70% in size
Target sequence (Q9UGL1 whole entry, looked up): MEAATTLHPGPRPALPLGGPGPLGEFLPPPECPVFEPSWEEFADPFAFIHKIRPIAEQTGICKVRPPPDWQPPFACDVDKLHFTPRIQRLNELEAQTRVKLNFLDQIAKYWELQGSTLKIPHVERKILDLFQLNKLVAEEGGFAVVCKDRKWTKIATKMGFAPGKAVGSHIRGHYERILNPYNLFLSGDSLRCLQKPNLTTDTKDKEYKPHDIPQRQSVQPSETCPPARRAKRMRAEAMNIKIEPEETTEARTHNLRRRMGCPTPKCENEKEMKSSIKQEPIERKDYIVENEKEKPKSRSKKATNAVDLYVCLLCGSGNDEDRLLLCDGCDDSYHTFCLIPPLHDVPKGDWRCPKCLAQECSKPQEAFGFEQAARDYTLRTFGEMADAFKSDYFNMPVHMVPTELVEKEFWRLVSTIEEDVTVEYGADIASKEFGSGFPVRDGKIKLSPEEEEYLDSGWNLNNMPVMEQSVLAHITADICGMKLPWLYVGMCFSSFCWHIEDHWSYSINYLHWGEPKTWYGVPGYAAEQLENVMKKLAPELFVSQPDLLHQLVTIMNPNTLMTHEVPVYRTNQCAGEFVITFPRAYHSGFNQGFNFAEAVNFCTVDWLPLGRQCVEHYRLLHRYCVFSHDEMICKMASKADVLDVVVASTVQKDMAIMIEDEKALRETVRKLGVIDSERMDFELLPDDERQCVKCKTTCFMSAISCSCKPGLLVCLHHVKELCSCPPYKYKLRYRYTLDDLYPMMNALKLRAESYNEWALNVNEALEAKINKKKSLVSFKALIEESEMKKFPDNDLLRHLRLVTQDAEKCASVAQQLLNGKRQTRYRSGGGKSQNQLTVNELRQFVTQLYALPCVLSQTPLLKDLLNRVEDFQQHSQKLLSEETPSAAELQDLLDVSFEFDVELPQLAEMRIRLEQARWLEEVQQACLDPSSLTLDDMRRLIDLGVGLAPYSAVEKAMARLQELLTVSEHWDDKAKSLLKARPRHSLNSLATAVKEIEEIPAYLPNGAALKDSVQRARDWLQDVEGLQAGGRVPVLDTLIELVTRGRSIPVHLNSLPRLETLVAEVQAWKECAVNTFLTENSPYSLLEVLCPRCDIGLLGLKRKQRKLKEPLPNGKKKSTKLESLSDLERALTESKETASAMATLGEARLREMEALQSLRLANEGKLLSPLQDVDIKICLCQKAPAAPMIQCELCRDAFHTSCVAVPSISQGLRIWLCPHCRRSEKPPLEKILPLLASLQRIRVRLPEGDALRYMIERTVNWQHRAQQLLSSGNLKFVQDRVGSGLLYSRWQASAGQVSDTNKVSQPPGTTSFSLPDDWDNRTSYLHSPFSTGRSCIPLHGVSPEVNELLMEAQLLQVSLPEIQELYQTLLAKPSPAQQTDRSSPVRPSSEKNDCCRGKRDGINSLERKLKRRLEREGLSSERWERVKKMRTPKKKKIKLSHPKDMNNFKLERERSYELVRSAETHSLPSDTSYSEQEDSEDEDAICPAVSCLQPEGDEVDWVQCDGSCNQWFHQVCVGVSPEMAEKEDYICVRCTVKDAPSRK
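Compound dilutions met 200 nM (final) KDM5BΔAP for 10 min at room temperature before substrate addition. The substrate mix held 12.5 µM H3K4me3 with cofactors 25 µM α-ketoglutarate and 50 µM Fe²⁺. NADH signal gain over 30 min defined activity.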
SNCA expr inhib = SNCA gene expression inhibition | 140,000 compounds, 0.17% hits | Potency, µM (highest dose often 57.2 µM), for the others: at the highest dose activity change, negative = inhibition, most hits filed as inhibitors | HEK-293 SNCA-luciferase knock-in, luminescence, 24 h | AID 1671194;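 note: potency is the fitted concentration of half-maximal effect; plate controls were DMSO cells for no effect and cell-free wells for full effect; nearly all actives have a fitted effect of over 45% in size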
IP6K1 inh cnf = human IP6K1 inhibition, confirmatory; 1,200 compounds, 13% hits; AID 1645852; shares compounds with IP6K1 inhibitor; Potency, µM (doses to about 49 µM), for the others: at the highest dose activity change, negative = inhibition, most hits filed as inhibitors; recombinant IP6K1 kinase, ADP-Glo luminescence, 2 h; note: potency is the fitted concentration of half-maximal effect; % is set by controls: 0 for no effect and ±100 for the full control effect; nearly all actives have a fitted effect of over 65% in size
An asterisk follows results filed as active; ! = not active in a repeat; [ ] = remark or other dose. Unless noted, calls come from the whole dose curve; as a rule, active = well fitted curve in the direction sought with a large enough effect; inconclusive = small, poorly fitted or top-dose-only effect, or another doubt; inactive = no such curve, though single readings can be large; an effect the other way counts as inactive or inconclusive.

O=C(NCc1nnnn1-c1ccccc1)Nc1ccc2c(c1)OCO2 was read as KDM5B inh inactive.
CC(C)NC(=O)c1nc(-c2ccccc2)c2ccccn12 was read as IP6K1 inhibitor 1.1, HEK293 viab 7.2%[87.6 µM], KDM5B inh inactive and SNCA expr inhib 0.0%[87.6 µM].
Screening O=C(Nc1cccc(OC(F)(F)F)c1)c1cc(-c2ccc[nH]2)n[nH]1 returned IP6K1 inhibitor 6.2, HEK293 viab -4.7%, KDM5B inh inactive, SNCA expr inhib -24.5% and IP6K1 inh cnf inconclusive.
Screening COc1ccc(Nc2cc3c(cn2)NCCN(Cc2ccccc2)C3)cn1 returned IP6K1 inhibitor -25.5*, HEK293 viab -3.0%[87.6 µM], KDM5B inh inconclusive, SNCA expr inhib inconclusive and IP6K1 inh cnf -17.6%.
Cc1ccc(-c2n[nH]c3c2C(c2ccccc2Cl)N(c2ccc(C(=O)O)cc2)C3=O)cc1 (stereo not drawn) was read as IP6K1 inhibitor -28.6*, HEK293 viab -5.5%, KDM5B inh inactive, SNCA expr inhib inconclusive and IP6K1 inh cnf -17.9%.
Screening Cc1ccc(F)cc1NC(=O)c1cc(-c2ccc[nH]2)n[nH]1 returned IP6K1 inhibitor 9.7, HEK293 viab -16.3%, KDM5B inh inactive, SNCA expr inhib 72.5% and IP6K1 inh cnf inconclusive.
O=C(NCc1ccc(F)cc1)C1CCc2nnc(-c3ccc(F)cc3)n21 (stereo not drawn) was read as IP6K1 inhibitor 17.4, HEK293 viab 2.1%[12.5 µM] and SNCA expr inhib 5.2%[87.6 µM].
For C[C@@H]1CN(C(=O)c2cnc3c(O)cccn3c2=O)CC[C@@]1(O)C1CCC1 the results were IP6K1 inhibitor -28.3*, HEK293 viab 17.2%, KDM5B inh 31.6µM*, SNCA expr inhib 17.6% and IP6K1 inh cnf -11.0%.
`Cc1cccn2cc(-c3cccc(NS(=O)(=O)c4ccc(Cl)c(Cl)c4)c3)nc12` gave IP6K1 inhibitor 7.3, HEK293 viab 6.1%, KDM5B inh inactive and SNCA expr inhib 10.0%.
For Cc1cnc(Nc2ccc(OCCN3CCCC3)cc2)nc1Nc1cccc(S(=O)(=O)NC(C)(C)C)c1 the results were IP6K1 inhibitor -0.5, HEK293 viab inconclusive, SNCA expr inhib 34.9% and IP6K1 inh cnf 25.0%.
For COc1ccccc1CCC(=O)N1CCN(C(=O)c2ccccc2)CC1 the results were KDM5B inh inactive.
`CN(CCO)C[C@@H]1CN(C(=O)Cc2c(F)cccc2Cl)C[C@@H]1CO` gave IP6K1 inhibitor -8.2, HEK293 viab -3.2%, KDM5B inh inactive and SNCA expr inhib -31.7%.
`COc1ccccc1-c1nc(CSc2nc(C)c(C)c(=O)[nH]2)c(C)o1` gave KDM5B inh inactive.
Screening COC1=Cc2c(nc3n(c2=O)C(C)C(=O)NC3(O)C(C)C)OC=C1 (stereo not drawn) returned IP6K1 inhibitor -0.5 and HEK293 viab -15.8%.
Screening O=C1[C@@H]2C[C@@H](O)CN2C2(CN(Cc3ccccn3)C2)C(=O)N1Cc1ccccc1Cl returned IP6K1 inhibitor -7.8, HEK293 viab 5.1%[87.6 µM], KDM5B inh inactive and SNCA expr inhib 9.7%[87.6 µM].
`Cc1nn(-c2ccccc2)c2c1C(C1CC1)N(CC1CN(C(=O)N(C)C)C1)C2=O` (stereo not drawn) gave IP6K1 inhibitor 3.3.
Screening CC(NC(=O)c1ccccc1)C1CCCO1 (stereo not drawn) returned KDM5B inh inactive.
`O=C(NCCCN1CCCCCC1)c1ccc2c(c1)sc1nc(-c3ccccc3)cn12` gave IP6K1 inhibitor -50.3*, HEK293 viab inconclusive, KDM5B inh inconclusive, SNCA expr inhib -35.3% and IP6K1 inh cnf inconclusive.
For O=C1Nc2nc(-c3c(O)cccc3OCC3CC3)cc([C@@H]3CCCNC3)c2CO1 the results were IP6K1 inhibitor -10.7, HEK293 viab inconclusive and IP6K1 inh cnf -16.8%.
Screening O=C(Oc1ccccc1F)c1nc(SCc2ccc(F)cc2)ncc1Cl returned IP6K1 inhibitor -37.9*, HEK293 viab 7.1%, KDM5B inh inactive, SNCA expr inhib 18.7% and IP6K1 inh cnf -1.2%.
`Cc1onc(-c2ccccc2)c1C(=O)Nc1ccc(NC(=O)c2c(-c3ccccc3)noc2C)cc1` gave KDM5B inh inactive.
O=C1C(Br)C2C3CC4C(CC(Br)C42)C13 (stereo not drawn) was read as KDM5B inh inactive.
For O=C(NC1CCN(c2cc(-c3ccccc3)[nH]n2)CC1)c1cccc(F)c1 the results were IP6K1 inhibitor -0.2, HEK293 viab -1.4%, KDM5B inh inactive and SNCA expr inhib 61.2%.
COC(=O)CSc1nc2c(cnn2-c2ccc(F)cc2)c(=O)[nH]1 was read as IP6K1 inhibitor -31.7*, HEK293 viab -6.0%, KDM5B inh inactive, SNCA expr inhib 4.5% and IP6K1 inh cnf inconclusive.
Cc1ccc(NC(=O)CSc2n[nH]c(=O)c3cc(-c4ccco4)nn23)cc1C was read as KDM5B inh inactive.
`COc1ccc(CCc2nc3nccc(-c4ccc(F)cc4)n3n2)cc1OC` gave IP6K1 inhibitor 6.2, HEK293 viab 20.9%, KDM5B inh inactive and SNCA expr inhib 2.1%.
`COc1ccc(OC(=O)c2nc(SCc3ccc(C)cc3)ncc2Cl)cc1` gave IP6K1 inhibitor -28.2*, HEK293 viab 4.6%, KDM5B inh inconclusive, SNCA expr inhib 6.1% and IP6K1 inh cnf -2.7%.
`Cc1ccccc1COc1ccccc1C(=O)O` gave KDM5B inh inactive.
Screening Cc1cnc(Nc2ccc(F)cc2Cl)nc1-c1c[nH]c(C(=O)NC(CO)c2cccc(Cl)c2)c1 (stereo not drawn) returned IP6K1 inhibitor -42.1*, HEK293 viab -26.8% and IP6K1 inh cnf 9.2µM*.
Screening CN1CCN(c2cccc(Nc3nc4c(-c5ccc(S(C)(=O)=O)cc5)cccn4n3)c2)CC1 returned IP6K1 inhibitor -11.0, HEK293 viab 22.2%, SNCA expr inhib 10.7% and IP6K1 inh cnf 0.8%.
`O=C(c1ccsc1)N1CCCC(CN2CCOCC2)CC1` (stereo not drawn) gave IP6K1 inhibitor -4.1, HEK293 viab 7.6% and SNCA expr inhib -8.0%.
Screening O=C(CCc1ccc(O)cc1)c1c(O)cc(O)cc1O returned HEK293 viab -0.8%, SNCA expr inhib -7.0% and IP6K1 inh cnf 5.17µM*.
O=C(NCCc1ccccc1)c1ccc2nc(N3CCCCC3)sc2c1 was read as IP6K1 inhibitor -30.8*, HEK293 viab 13.8%, KDM5B inh inactive, SNCA expr inhib 181.1% and IP6K1 inh cnf -17.7%.
`Cc1ncc(CC(=O)NCc2ccc3[nH]c(-c4ccccc4F)c(C)c3c2)c(=O)[nH]1` gave IP6K1 inhibitor -5.3, HEK293 viab 4.0%, KDM5B inh inconclusive and SNCA expr inhib 85.1%.
For COc1ccccc1N1CCN(C(=O)CCc2ccccc2C)CC1=O the results were IP6K1 inhibitor -33.9*, HEK293 viab 1.1%, KDM5B inh inactive, SNCA expr inhib 12.5% and IP6K1 inh cnf -15.5%.
Screening O=C(O)c1ccccc1Nc1cccc(C(F)(F)F)c1 returned IP6K1 inhibitor -31.3*, HEK293 viab 12.8%[23.9 µM], SNCA expr inhib -11.5%[25.6 µM] and IP6K1 inh cnf inconclusive.

Bioassay records: PubChem, National Center for Advancing Translational Sciences (NCATS)
